# According to PubChem BioAssay (Tox21):
# Results filed as inconclusive are left out. A number with no mark means an inactive call. The source made the active and inactive calls. The call rests on the fitted dose curve; in most records, active means well fitted inhibition curve with a large enough effect in the signal ratio in the repeat runs (not every such curve was filed as active); inconclusive means weak or mixed curves, or effect the other way; inactive means no such curve, though single readings can be large or run the other way; the % refers to the signal ratio.
# Target: Peroxisome proliferator-activated receptor delta (Homo sapiens) (UniProt Q03181)
# Assay: qHTS assay to identify small molecule antagonists of the peroxisome proliferator-activated receptor delta (PPARd) signaling pathway (AID 743215);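 further: cells stimulated with agonist L165041 at 300 nM final during compound exposure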
# Conditions: HEK293H PPARd-UAS-bla, beta-lactamase FRET ratio, antagonist, 17 h; series mostly up to 62 µM
# Description: U.S. Tox21 Program National Center for Advancing Translational Sciences [NCATS] NIH Chemical Genomics Center [NCGC] U.S. Environmental Protection Agency [EPA] National Institutes of Environmental Health Sciences [NIEHS] National Toxicology Program [NTP] U.S. Food and Drug Administration [FDA] Tox21 Assay Overview: The peroxisome proliferator-activated receptors (PPARs) are lipid-activated transcription factors of the nuclear receptor superfamily with three distinct subtypes namely PPAR alpha, PPAR delta (PPARd) and PPAR gamma. All these subtypes heterodimerizes with Retinoid X receptor (RXR) and have different physiological functions. […] To identify the compounds that inhibit PPAR-delta signaling, GeneBLAzer PPAR delta UAS-bla HEK293H cell line (Invitrogen, Carlsbad, CA, USA) containing a beta-lactamase reporter gene under the control of an Upstream Activator Sequence (UAS) was used to screen the Tox21 compound library.
# Tox21 Assay Protocol Summary: PPARd-bla cells were dispensed at 3000 cells/5uL/well in 1536-well black wall/clear bottom plates using a Multidrop Combi (Thermo Fisher Scientific, Waltham, MA) dispenser. After the assay plates were incubated at 37 C and 5% CO2 for 5 h, 23 nL of compounds dissolved in DMSO, positive controls or DMSO only was transferred to the assay plate by a Pintool station (Kalypsys, San Diego, CA), followed by addition of 1ul L165041 (300 nM, final concentration in the wells). The assay plates were incubated at 37 C for 17 h, and then 1 uL of LiveBLAzerTM B/G FRET substrate was added using a Bioraptr Flying Reagent Dispenser (FRD) workstation (Beckman Coulter, Indianapolis, IN, USA). The assay plates were incubated at room temperature for 2 h and fluorescence intensity was measured by an Envision plate reader (PerkinElmer, Shelton, CT).
# On the % scale 0 is the no-effect control and ±100 the full control effect.
# Sequence of Peroxisome proliferator-activated receptor delta (Homo sapiens) (Q03181 whole entry, looked up): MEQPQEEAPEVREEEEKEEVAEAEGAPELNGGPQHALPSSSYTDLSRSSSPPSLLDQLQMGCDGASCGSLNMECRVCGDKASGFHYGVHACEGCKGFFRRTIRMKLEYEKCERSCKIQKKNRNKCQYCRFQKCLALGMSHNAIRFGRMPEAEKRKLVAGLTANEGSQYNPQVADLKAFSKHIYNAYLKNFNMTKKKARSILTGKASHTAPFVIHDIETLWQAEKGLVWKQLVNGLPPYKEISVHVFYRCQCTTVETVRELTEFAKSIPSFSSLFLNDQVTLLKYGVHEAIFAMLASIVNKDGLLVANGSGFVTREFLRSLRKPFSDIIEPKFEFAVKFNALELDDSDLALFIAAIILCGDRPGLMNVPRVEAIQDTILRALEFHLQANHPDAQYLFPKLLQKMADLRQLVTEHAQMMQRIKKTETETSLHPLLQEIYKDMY
SMILES,outcome,"ratio activity, negative = inhibition"
COC(=O)c1cc(Cl)c(NC(C)=O)cc1OC,inactive,
CC(=O)SC[C@@H](C)C(=O)N1CCC[C@H]1C(=O)N[C@@H](Cc1ccccc1)C(=O)O,inactive,
C[C@@H](CN1CC(=O)NC(=O)C1)N1CC(=O)NC(=O)C1,inactive,
C=CC(C)(CCC=C(C)C)OC(=O)C(C)C (stereo not given),inactive,
CNC(C)=O,inactive,
Cc1ccc2ccccc2n1,inactive,
COC(=O)/C=C(\C)CCC=C(C)C,inactive,
Nc1nc(Cl)cc(Cl)n1,inactive,
C=C(C)C(=O)OCCOC1CC2CC1C1C=CCC21 (stereo not given),inactive,
CCCCS,inactive,
CC1=C(O)C(=O)CO1,inactive,
CC(=O)Oc1ccc(C(C)=O)cc1,inactive,
COC(=O)N/N=C/c1c[n+]([O-])c2ccccc2[n+]1[O-],inactive,
CC(C)(C)OC(=O)c1ccccc1C(=O)O,inactive,
COC(C)(C)CC(C)=O,inactive,
C/C(Cl)=C/CCl,inactive,
O=C[C@@H](O)[C@H](O)[C@H](O)CO,inactive,
CC/C=C/CCCCCCCCCCOC(C)=O,inactive,
COC(=O)C(c1ccccc1Cl)N1CCc2sccc2C1 (stereo not given),inactive,
CCCCN=C(N)N=C(N)N,inactive,

SMILES,outcome,"ratio activity, negative = inhibition"
C[C@@H]1CC[C@@]2(OC1)O[C@H]1C[C@H]3[C@@H]4CC[C@H]5C[C@@H](O)CC[C@]5(C)[C@H]4CC(=O)[C@]3(C)[C@H]1[C@@H]2C,,2.62% [at 6.26 µM]
O=S(=O)(O)c1cc(I)c(O)c2ncccc12,inactive,
CN(C)CCC[C@@]1(c2ccc(F)cc2)OCc2cc(C#N)ccc21,inactive,
Cc1ccccc1OCC(=O)O,inactive,
CCOC(=O)[C@H](CCc1ccccc1)N[C@H]1CS[C@H](c2cccs2)CN(CC(=O)O)C1=O,inactive,
Nc1cc(S(=O)(=O)O)ccc1O,inactive,
COc1ccccc1N1CCN(CC(O)COc2cc(OC)c(OC)c(OC)c2)CC1 (stereo not given),inactive,
O=C(O)P(=O)(O)O,inactive,
N#Cc1cc(NC(=O)C(=O)O)c(Cl)c(NC(=O)C(=O)O)c1,inactive,
CC(C)(C)C(=O)NCCCC(=O)O,inactive,
CCCCCCCCC1CO1 (stereo not given),inactive,
Cc1ccccc1C#N,inactive,
O=c1c(O)c(O)c1=O,inactive,
CN(C)c1ccncc1,inactive,
COC(=O)c1ccc(NC(C)=O)cc1OC,inactive,
C=CCN1CCc2nc(N)sc2CC1,inactive,
CC(C)c1cc(C(C)C)cc(C(C)C)c1,inactive,
N=C(N)N,inactive,
CCCCCCCCCCCBr,inactive,
COc1cc(S(N)(=O)=O)cc(C(=O)O)c1OC,inactive,
